Where “and” joins values, the source holds several entries; their conditions need not be identical. Equal entries are not always repeated. About 79,000 compounds went through this panel and 15% of them were active in at least one assay; those are over-represented in the sample as a whole. Values without a mark were called inactive. Calls of active or inactive are those of the source. Cut-off read from the data, not from the text of the source: active = growth inhibition above about 70%; inactive = the rest.
Columns and labels:
[1] = NCI Yeast Anticancer Drug Screen. Data for the rad50 strain (AID 155);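 note: 0% = growth of vehicle-only cultures of the same strain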; conditions: S. cerevisiae rad50 strain growth inhibition; at 50.0 µM; stronger effect = higher value
How it was run: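 Yeast carrying a defined DNA repair defect were exposed to test compounds, and growth was compared with vehicle-treated controls to give percent inhibition.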

[2] = NCI Yeast Anticancer Drug Screen. Data for the mec2-1 strain (AID 157); conditions: S. cerevisiae mec2-1 strain, at 50.0 µM, stronger effect = higher value
How it was run: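 Compounds were applied to mec2-1 yeast cells. Their growth was then compared with that of vehicle-treated cultures to give growth inhibition.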

[3] = NCI Yeast Anticancer Drug Screen. Data for the sgs1 mgt1 strain (AID 161);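 note: 0% = growth of cultures given vehicle only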; conditions: S. cerevisiae sgs1 mgt1 strain, at 50.0 µM, stronger effect = higher value
How it was run: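 Percent growth inhibition was derived by comparing compound-exposed mutant yeast with vehicle-exposed cultures. The strain carries alterations in DNA damage repair.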

[4] = NCI Yeast Anticancer Drug Screen. Data for the cln2 rad14 strain (AID 165);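 note: 0% = growth equal to vehicle treated cultures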; conditions: S. cerevisiae cln2 rad14 strain, at 50.0 µM, stronger effect = higher value
How it was run: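 Strain: cln2 rad14 yeast, altered in cell cycle control and DNA damage repair. Read-out: growth inhibition vs vehicle.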

[5] = NCI Yeast Anticancer Drug Screen. Data for the bub3 strain (AID 167); conditions: S. cerevisiae bub3 mutant strain, at 50.0 µM, stronger effect = higher value
How it was run: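 Compounds were applied to a genetically altered yeast strain carrying a cell-cycle control defect. Growth inhibition was scored against vehicle-treated controls.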

[6] = NCI Yeast Anticancer Drug Screen. Data for the mlh1 rad18 strain (AID 175); conditions: S. cerevisiae mlh1 rad18 strain growth inhibition; at 50.0 µM; stronger effect = higher value
How it was run: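 A repair-deficient yeast strain is exposed to test compound, and growth is scored relative to vehicle-treated controls.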

SMILES	growth inhibition [1]	growth inhibition [2]	growth inhibition [3]	growth inhibition [4]	growth inhibition [5]	growth inhibition [6]
CC(=O)[O-].CC(=O)[O-].CC(=O)[O-].CC(=O)[O-].[Mo+2].[Mo+2]	-6.5%	2.1%	0.1%	3.25%	1.85%	5.6%
COC(=O)C1C(O)C(C)C(O)C(C)/C=C\C=C(C)C(=O)Nc2c(C)c(OC(C)=O)c3c(c2O)C(=O)C(C)=C2OCOC(=C23)C(C)=CC(C)(O)C(O)C(C)C1O (stereo unspecified)	11.9% and -16.8% and 23.8%	-15.7% and -27.9% and -5.4%	12.1% and -26.9% and 3.05%	-10.2% and -5.2% and 9.2%	26.9% and -13.5% and 10%	16.6% and -24.6% and 19.4%
O=[N+]([O-])CCCl	3.8%	2.1%	-3.4%	3.9%	3.95%	-3.9%
C=C1CC/C=C(/C)C(=O)C(OC(C)=O)C2C1CC2(C)C (stereo unspecified)	78% (active)	83.6% (active)	81.2% (active)	70.7% (active)	86.2% (active)	81.4% (active)
O=C(Cc1ccccc1)OCc1ccco1	6.9%	-23.9%	-30%	-41.5%	13.4%	-4.7%
O=C1NC(=O)C(C(=O)C(=O)Nc2cc(Cl)ccc2Cl)C(=O)N1	-7.45%	-25.3%	-20.6%	4.7%	-22.4%	-12.3%
O=C(Nc1ccc(N(CCCl)CCCl)cc1)Oc1ccc(C(=O)O)cc1	6.75%	6%	10.1%	9.3%	15.2%	20.5%
Nc1ccccc1C(=O)O	15.3%	18.4%	0.7%	8.6%	18.4%	3.8%
COc1ccc(CCNCc2ccc3ccccc3n2)cc1OC	-0.35%	-10.5%	7.2%	-16.4%	-11.5%	7.5%
NC(C(=O)[O-])C(=O)[O-].NC1CCCCC1N.[Pt+4]	7.35%	-5.95%	5.75%	-31.6%	-17.9%	-3.2%
COC1=CC23CCCN2CCc2cc4c(cc2C3C1O)OCO4 (stereo unspecified)	-6.9% and 0.4% and -9.15%	-23.4% and -25.8% and -28.7%	16.3% and 17.1% and 15.6%	4% and 8.1% and 2.4%	-12.8% and -5.35% and -6.25%	-3.85% and -1.8% and -36%
O=[N+]([O-])c1c(F)cc(F)c([N+](=O)[O-])c1F	-29.5%	-6.15%	-11.6%	-28.2%	-4.75%	52.9%
CC1COC(Nc2cccc3c2CCCC3)=N1 (stereo unspecified)	-10.1%	-13.7%	-10.6%	-34%	-8.1%	3%
O=C(O)c1cc(I)cc(I)c1I	-5.55%	-16.1%	-34.5%	-70.2%	1.25%	12.7%
CN(C)S(=O)(=O)N(SC(F)(Cl)Cl)c1ccccc1	98.8% (active)	99.5% (active)	99.4% (active)	98.8% (active)	99.2% (active)	99% (active)
CCN1C[C@]2(C)CC[C@H](O)C34C1C(C[C@@H]32)[C@@]1(O)CC[C@H]2C[C@@H]4[C@@H]1[C@H]2O	19.4%	1.15%	-1.45%	23.8%	6.7%	31.2%
CCN(CCCl)c1cc(CN(C)C)cc(NC(=O)c2ccc(C(=O)Nc3ccccc3)cc2)c1	0.7%	-18.4%	5%	26.2%	23.9%	12.4%
Cc1cc(C)[n+](CCc2ccccc2)c(C)c1	5.15%	2.55%	-3.25%	-6.3%	2.4%	4.25%
CCOP(=O)(NC(C)C)OCC	-4.55%	-18.6%	-2.8%	16.9%	6.8%	-1.8%
O=[N+]([O-])c1ccc(SCl)c([N+](=O)[O-])c1	31.9%	11.1%	18.8%	14.6%	31.9%	17.9%
CCCCNCCc1cccnc1	33.5%	13.8%	20.8%	23.7%	0.8%	15.9%

SMILES	growth inhibition [1]	growth inhibition [2]	growth inhibition [3]	growth inhibition [4]	growth inhibition [5]	growth inhibition [6]
CC(C)=NNC1=NC(CC(C)C)P(=O)(NCCCCNP2(=O)SC(NN=C(C)C)=NC2CC(C)C)S1 (stereo unspecified)	-5.25%	17.5%	11.1%	-18.2%	-11.3%	6.15%
CCC1=C(CC2NCCc3cc(OC)c(OC)cc32)CC2c3ccccc3CCN2C1 (stereo unspecified)	-16.8%	-26.5%	-42.7%	-9.75%	-22.8%	-16.3%
COc1ccc2c3c1O[C@H]1C(Br)C=C[C@H]4[C@@H](C2)N(C)CC[C@]314 (stereo partly specified)	-11.8%	-15.8%	7.15%	-22.6%	29.2%	8.35%
O=C(N/N=C/c1cc(Br)cc(Br)c1[O-])c1ccccc1O.O=C(N/N=C/c1cc(Br)cc(Br)c1[O-])c1ccccc1O.[Cl-].[Fe+3]	-3.25%	0.15%	-4.95%	-30.1%	12.1%	13.3%
[CH3][Pb]([CH3])([CH3])[O]C(=O)c1ccc([N+](=O)[O-])cc1	28.7%	-41%	25.1%	8.8%	1.15%	42.2%
CCOC(=O)C1(C#N)C(C#N)(C#N)C12CCCCC2 (stereo unspecified) (tested in a mixture with another compound)	36.5%	10.1%	56%	4.9%	33.8%	23.2%
O=C1C2CCN(CC2)C1(CO)CO	-4.4%	-4.25%	-26.6%	-58.1%	-30.4%	-20.2%
CCCC1(c2ccccc2)C(=O)NCNC1=O	-21.8%	-30.4%	-24.3%	-12.2%	-25.4%	-25.1%
NC(=O)NNC(=O)C(Cl)(Cl)Cl	-0.45%	-8.55%	5.6%	-63.3%	-4.65%	-14.2%
CCOC(=O)C(Cc1ccc(N(CCCl)CCCl)cc1)NC(=O)CNC(C)=O (stereo unspecified)	2.4%	-7.85%	14.7%	1.45%	-10.4%	10.3%
O=[N+]([O-])c1ncccc1NCCN1CCCC1	-2.2%	-0.5%	-15.8%	-29.3%	7.05%	4.7%
C=C(C)CC1(CC)C(=O)NC(=S)NC1=O	-11.8% and -1.6%	-21.6% and -1.3%	0.35%	6%	-5.6%	-13.4% and 12.1%
CCCCCCCN1CCC(C(=O)CC)(c2cccc(O)c2)CC1	21.6%	21.4%	33.5%	-2.75%	15.9%	30.6%
CCOC(=O)/C(=C\c1ccc(C(F)(F)F)cc1)[Se]c1ccccc1	26.6%	-34.1%	9.35%	13.8%	-2.5%	-0.3%
Cc1nc2ccc(Br)cc2c(=O)n1-c1ccc(N)cc1	-25.9%	-2.4%	-28.1%	16.2%	-8.2%	5.8%
CCN1CCCc2cc3c(C(F)(F)F)cc(=O)oc3cc21	-6.3%	-12.4%	-10%	-4.05%	-6.45%	-11.8%
CO/C=C/c1ccc2c(c1)OCO2	34.6%	25.5%	16.7%	10.2%	12.7%	-10.8%
CN(c1ccccc1)[N+](=O)[O-]	-9.45%	-12.2%	-14.2%	-5.1%	-7.8%	-5.3%
CCCCCCCCCCCCCCCC[As]1c2ccccc2Nc2ccccc21	4.4%	16.7%	7.05%	81.3% (active)	7.45%	28.5%
O=[As](O)(O)c1ccccc1Cl	14.1%	-13.4%	-32.1%	4.55%	3.2%	16.6%

— PubChem BioAssay (NCI)
